Shown are actives, neighbours in structure and some others; about 1.1% of the full set was active somewhere.
HSV augment – increases HSV replication in cells; HSV replication augmentation in cells, fold increase; maximum fold increase; 220,000 compounds, 0.005% hits; AID 1956; in the data active = maximum fold increase above about 1.5; inconclusive = no clear call, values can overlap the other calls; tested in PC3 cells
HMGR II inh – inhibitors of class II HMG-CoA reductase from Enterococcus faecalis; purified E. faecalis HMGR, NADPH absorbance 340 nm kinetic; inhibition, % at 10 µM; 190,000 compounds, 0.41% hits; AID 1066;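 active = inhibition above a set limit, the median over all tested compounds plus 3 SD, cut at about 9.5% in these data; inconclusive = no clear call, values can overlap the other calls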;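 note: enzyme runs in reverse so mevalonate oxidation gives rising NADPH absorbance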
Insulin prom inh – TRM-6 insulin promoter activity inhibition. TRM-6 cells (human fetal islet line), insulin promoter-eGFP reporter, imaging; reporter expression induced with tamoxifen. inhibition, % at 2 µM. 130,000 compounds, 0.9% hits. AID 1273;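 active = inhibition above the mean plus 3 SD, with well images judged a real hit on visual review, cut at about 60% in these data, passing the limit was not always enough; inconclusive = inhibition over the cutoff but images rejected on review; inactive = inhibition not above the cutoff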
Insulin prom up – MIN6 insulin promoter up-regulation; AID 1625; MIN6 insulin promoter-GFP reporter, high-content imaging; active compounds read high; z-score at 5 µM; 190,000 compounds, 0.3% hits;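 active = z-score above 3 at 5 µM with at least 500 cells counted in the well; inconclusive = wells under 500 cells, flagged as cytotoxic or low count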
Of the large screens only hits and unclear results are named; the others gave an inactive call; ! = not active in a repeat.

CCCCOC(=O)c1sc2nc(C)cc(C)c2c1N	none (no result: HMGR II inh, Insulin prom inh)
COC(=O)C1CCCN1C(=O)COc1ccc(Cl)cc1Br (centres undefined)	none
Cc1ccccc1Cn1nc(C)c(NC(=O)/C=C/c2cnn(C)c2)c1C	none
COC(=O)c1cc(NC(=O)c2cccc(C(F)(F)F)c2)c(=O)oc1C	none (no result: Insulin prom inh)
c1ccc(Nc2nc3ccccc3o2)cc1	Insulin prom inh 68 (no result: Insulin prom up)
CCOC(=O)N/N=C1\CCS(=O)(=O)c2ccc(Cl)cc21	none (no result: HMGR II inh, Insulin prom inh)
Cc1[nH]c2ccccc2c1CCC(N)=O	none (no result: Insulin prom inh)
Cc1ccccc1NC(=S)c1nc2ccccc2[nH]1	Insulin prom inh 97
Cc1ccc2c(c1)nnn2C1CCN(C(=O)NCc2ccccc2)CC1	none
CCc1ccccc1S(=O)(=O)Cc1ccc(C(=O)NCc2cccs2)o1	HMGR II inh 9.8
O=C(Nc1ccc(N2CCOCC2)c(Cl)c1)c1ccc([N+](=O)[O-])o1	HMGR II inh 26 (no result: Insulin prom inh)
CCC1S/C(=N/C(=O)NC2CCCCC2)NC1=O (centres undefined)	HMGR II inh 10 (no result: Insulin prom up)
COc1cccc(NC(=S)NN=C2CCCCCC2)c1	none (no result: Insulin prom inh)
CC1OC23CCCCC2C(C#N)(C(=N)O3)C1(C#N)C#N (centres undefined)	Insulin prom inh 77
O=C1Nc2ccccc2N(O)N1c1cc(-c2ccccc2)[nH]n1	Insulin prom inh 85
COc1ccc(CN2C(=O)[C@@H]3C(c4ccccc4Cl)=NO[C@@H]3C2=O)cc1	HMGR II inh 11 (no result: Insulin prom inh)
Cc1cccc(NC(=O)c2ccc(-c3ccccc3[N+](=O)[O-])o2)c1	HMGR II inh 10 (no result: Insulin prom inh)
Cn1nnc2cc(C(=O)Nc3ccc4ccccc4c3)ccc21	HMGR II inh 13 (no result: Insulin prom inh)
CCCCCCN1C2=NCCN2c2ccccc21	Insulin prom inh 84
Cc1[nH]c2ccccc2c1Cc1nnc(SCC(N)=O)o1	Insulin prom up 4.8
CCCCn1c(SCC(=O)c2ccc(O)c(O)c2)nc2ccsc2c1=O	none (no result: Insulin prom inh)
O=S(=O)(c1ccccc1)c1nc(NCc2cccnc2)sc1Cl	none
CCCc1cc(C(=O)Nc2sc(C)c(CC)c2C#N)no1	Insulin prom inh 70 (no result: HSV augment)
CC(=O)OCC(=O)Nc1c(C)cc(C)cc1C	none
O=C(c1ccccc1)N1CCCCC(Cl)C1=O (centres undefined)	none
CCOc1cc(-n2ncc(C#N)c2N)nc(SC)n1	none
CCc1c(C)sc(NC(=O)c2cc(C)on2)c1C#N	none (no result: Insulin prom up)
COc1ccc(NC(=O)N(Cc2cc3cc(OC)ccc3[nH]c2=O)CC2CCCO2)cc1 (centres undefined)	none
COCCC(=O)N1CCCC(C(=O)c2ccc3c4c(cccc24)CC3)C1 (centres undefined)	HMGR II inh 11 (no result: Insulin prom inh)
O=C(Cn1ncn2c(cc3ccccc32)c1=O)NCc1ccco1	Insulin prom up 3.8 (no result: Insulin prom inh)
O=C(NCc1ccccc1)N1CCC(n2cnc3cc(F)ccc32)CC1	Insulin prom inh 78
O=C(O)c1ccccc1NC(=O)N1CCOCC1	none (no result: Insulin prom inh)
C#CCOCCOCCOCCNc1nc(N2CCN(C(=O)[C@H]([C@@H](C)CC)n3cc(CCCN=C(N)N)nn3)CC2)nc(N2CCN(C(=O)[C@H](CCCCN)n3cc(CCCC)nn3)CC2)n1	none
OCCC1CN(Cc2nc3ccccc3s2)CCN1C1CCCC1 (centres undefined)	none (no result: Insulin prom inh)
CCOC(=O)C1CCCN(C2CC(=O)N(c3ccc(C)cc3)C2=O)C1 (centres undefined)	Insulin prom inh 68
CCOC(=O)N1N=C(c2ccccc2)CC1(O)C(C)(F)F (centres undefined)	Insulin prom inh 74
CCC(C)NC(=O)COc1ccc(OCc2ccccc2)cc1 (centres undefined)	none
CCOC(=O)C(C)/C(C)=N/NC(N)=S (centres undefined)	none
CCN(CC)CCn1c(=S)[nH]c2ccc(Cl)cc2c1=O	Insulin prom up 4 (no result: HSV augment, Insulin prom inh)
Cc1ccc(C)c(OCCCC(C)(C)C(=O)O)c1	HMGR II inh 9.6 (no result: Insulin prom up)
CCOc1ncccc1C(=O)OCc1ccc(C(=O)OC)cc1	none (no result: Insulin prom inh)
COc1ccc(NC(=O)C2CCC(C)(C(=O)O)C2(C)C)cc1 (centres undefined)	none
Cc1ccc(NC(=O)C2CC2C)c(Cl)c1 (centres undefined)	none (no result: Insulin prom inh)
OC(COc1cccc2ccccc12)CN1CCN(c2ccccc2Cl)CC1 (centres undefined)	Insulin prom up 3.5 (no result: HMGR II inh, Insulin prom inh)
Cc1nc(Nc2cccc(C(C)O)c2)c2nnn(Cc3ccc(F)cc3)c2n1 (centres undefined)	none
CCCC(=O)NC(=S)Nc1ccc(Cl)cn1	HMGR II inh 29, Insulin prom inh 83
N#CC(c1nc2ccccc2nc1N1CCCC1)S(=O)(=O)c1ccccc1 (centres undefined)	HSV augment inconclusive (no result: Insulin prom inh)
COc1ccc(/C=C/C(=O)c2ccc(NC3=NCCCS3)cc2)cc1OC	HMGR II inh 10
COc1cccc(Nc2nc3ccccc3n2C(C)C)c1	Insulin prom inh 62
Nc1ccc2nc3c(=O)n(CCc4ccccc4)c(=O)[nH]c3nc2c1	HSV augment inconclusive (no result: HMGR II inh, Insulin prom inh)
CC[C@@H](C)[C@H](NC(=O)OC(C)(C)C)c1nnc(S(=O)(=O)Cc2cc(C)ccc2C)o1	Insulin prom inh 72
N=C1C(c2ccccc2)=C(O)CN1c1cccc(S(=O)(=O)Nc2cccc(C(F)(F)F)c2)c1	none
Cn1nc(C(=O)Nc2ccc(S(=O)(=O)NCc3ccco3)cc2)c2ccccc2c1=O	none (no result: HMGR II inh, Insulin prom inh)
COCCN1C(=O)c2ccccc2C(C(=O)NCCN(C)C)C1c1ccc(F)cc1 (centres undefined)	Insulin prom inh 79
N#C/C(=C\C1=C(N2CCOCC2)C(=C\c2ccc(Cl)cc2)/CC1)C(=O)Nc1ccccc1F	Insulin prom up 3.3
CN(c1ccc(C(=O)N2CCCCC2)cc1)S(=O)(=O)c1ccccc1	HMGR II inh 31
O=C1NC(=O)/C(=C/C(=O)N2CCOCC2)S1	HMGR II inh 13 (no result: Insulin prom inh)
O=C1NC(=S)S/C1=C\c1ccc(SCc2ccco2)o1	HMGR II inh 13 (no result: Insulin prom inh, Insulin prom up)
CC(C)NC(=O)C1CCN(C2CCN(Cc3ccc4cccc(F)c4n3)CC2)CC1	none (no result: Insulin prom inh)
Cc1ccc(S(=O)(=O)C(C#N)c2nc3ccccc3nc2N2CCC(C)CC2)cc1 (centres undefined)	Insulin prom up 3.8
Cc1ccccc1Nc1nc(N)nc(COC(=O)/C=C/c2ccco2)n1	none
COc1ccc(NC(=O)N(Cc2cc3ccc(OC)cc3[nH]c2=O)CC2CCCO2)cc1 (centres undefined)	HMGR II inh 17 (no result: Insulin prom inh)
CSc1nc2ccsc2c(=O)n1-c1ccccn1	none (no result: Insulin prom inh)
O=C1CC(c2ccccc2)CN1C(=O)c1cncc(Br)c1 (centres undefined)	none (no result: Insulin prom inh)
COc1ccccc1/C=C/C(=C1/C(=O)N(c2ccccc2)N=C1C)c1ccc(C)cc1	Insulin prom inh 71
COc1ccc(OC)c(-c2c3cc(O)c(=O)cc-3oc3cc(O)c(O)cc23)c1	HSV augment inconclusive
CCOC(=O)/C(=C/C=C1\Sc2cc(OCC)c(OCC)cc2N1CC)C(C)=O	Insulin prom up 16 (no result: HSV augment)
COc1ccc(/C(C)=N/NS(=O)(=O)c2cc(C)ccc2C)c(OC)c1	none
Cc1cc(/C=C2\C(=N)N3N=CSC3=NC2=O)c(C)n1Cc1ccccc1	none (no result: HMGR II inh, Insulin prom inh, Insulin prom up)
O=C(CCC1COc2ccccc2O1)N1CCCC1 (centres undefined)	none
CC(C)N1CC(C(=O)Nc2nc3ccccc3s2)CC1=O (centres undefined)	Insulin prom inh 75 (no result: Insulin prom up)
COc1ccccc1S(=O)(=O)Cc1ccc(C(=O)NCc2cccs2)o1	none (no result: Insulin prom inh)

Screening results from PubChem BioAssay.
